{"source": "paper PMC5540273", "about": "(PLoS ONE, 2017);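 further: KINOMEscan kinase panel screen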", "data": [{"tested_on": "STK36", "details": "concentration: 1 μM, replicates: in singlicate; n = 1", "units": {"%Inh": "%"}, "values": [{"smiles": "c1ccc(Oc2ccc(Nc3ccnc4cc(-c5ccc(CNCCN6CCOCC6)o5)ccc34)cc2)nc1", "note": "[GW567145]", "%Inh": 0}, {"smiles": "Cn1cc(-c2[nH]c3cc(NC(=O)[C@H](N)C4CCCCC4)cc4c3c2C=NNC4=O)cn1", "%Inh": 0}, {"smiles": "O=C(Nc1cccc(-c2nn3ccccc3c2-c2ccnc(Nc3cccc(F)c3)n2)c1)c1c(F)ccc(F)c1Cl", "note": "[GSK357952]", "%Inh": 99.3}, {"smiles": "Cc1ccc(C)c(NC(=O)NC2CCN(c3ccnc(Nc4ccc(F)cc4)n3)C2)c1", "note": "(stereo not shown) [GSK1379720]", "%Inh": 5}, {"smiles": "O=C(Nc1n[nH]c2cc(-c3ccoc3)ccc12)C1CC1", "note": "[SB-738481]", "%Inh": 13}, {"smiles": "COc1cccc(C(=O)Nc2cccc(Oc3ccc4nc(NC(=O)C5CC5)cn4n3)c2)c1", "%Inh": 0}, {"smiles": "Cc1ccc(S(=O)(=O)Nc2ccc(Nc3nccc(Nc4cccc5[nH]ncc45)n3)cc2)cc1", "note": "[GSK581271]", "%Inh": 0}, {"smiles": "CN(C)Cc1ccc(-c2ccc3c(Nc4ccc(Oc5ccccn5)cc4)ccnc3c2)o1", "note": "[GW567148]", "%Inh": 0}, {"smiles": "Nc1ncc(-c2ccc3nccc(-c4ccncc4)c3c2)cc1S(=O)(=O)N1CCOCC1", "note": "[GSK1627798]", "%Inh": 0}, {"smiles": "CC(=O)Nc1nc2cnc(Nc3cc(NC(=O)c4cccc(C5(C#N)CC5)c4Cl)ccc3C)nc2s1", "%Inh": 0}, {"smiles": "Cl.Cl.NCC(NC(=O)c1cc(-c2ccccc2)c(-c2ccnc3[nH]ccc23)s1)c1ccccc1", "note": "(stereo not shown) [GSK1321561]", "%Inh": 29}, {"smiles": "COc1cccc(C2=C(Nc3ccc(Cl)c(C(=O)O)c3)C(=O)NC2=O)c1", "note": "[SB-390769]", "%Inh": 0}, {"smiles": "O=c1[nH]cc(-c2ccc(N3CCOCC3)cc2)c2sc(-c3cn[nH]c3)cc12", "note": "[GSK2276055]", "%Inh": 0}, {"smiles": "Cn1cc(-c2ccc3c(c2)CCN3C(=O)Cc2cccc(F)c2)c2c(N)ncnc21", "note": "[GSK2603358]", "%Inh": 0}, {"smiles": "CN1CCN(CCCNc2nccc(-c3c(-c4ccc(F)cc4)nn4cc(C(F)(F)F)ccc34)n2)CC1", "note": "[GW621581]", "%Inh": 97.6}, {"smiles": "Cc1ccc(C(=O)Nc2ccc(Nc3ccnc4cc(-c5nccs5)ccc34)cc2O)cc1.Cl", "note": "[GW494702]", "%Inh": 35}, {"smiles": "CC(C)(C)c1ccc2nccc(Nc3cccc(O)c3)c2c1", "note": "[GW856795]", "%Inh": 0}, {"smiles": "Nc1n[nH]c2cnc(-c3ccccc3)cc12", "note": "[SB-642124]", "%Inh": 0}, {"smiles": "CCc1ccc(-c2ccc3c(c2)-c2c(cnn2C)S(=O)(=O)N3C)cc1", "%Inh": 0}, {"smiles": "O=C(Nc1n[nH]c2nc(-c3ccc(O)cc3)ccc12)C1CC1", "note": "[SB-710363]", "%Inh": 15}, {"smiles": "CC(=O)N1CCN(c2ccc(Nc3nccc(-c4sc(C(C)C)nc4-c4cccc(NS(=O)(=O)c5cccc(Cl)c5)c4)n3)cn2)CC1", "note": "[GSK1660437]", "%Inh": 99.8}, {"smiles": "c1ccc(-c2n[nH]cc2Nc2ccnc3ccccc23)nc1", "note": "[GW694077]", "%Inh": 0}, {"smiles": "Oc1cc(Nc2ccnc3cc(I)ccc23)ccc1F", "note": "[GW552771]", "%Inh": 0}, {"smiles": "COc1ccc(Nc2nccc(N3CCC(NC(=O)Nc4cccc(OC)c4)C3)n2)cc1", "note": "(stereo not shown) [GSK1379742]", "%Inh": 0}, {"smiles": "COc1cc(Nc2nccc(-c3c(-c4cccc(NC(=O)c5c(F)cccc5F)c4)nn4ccccc34)n2)cc(OC)c1OC", "note": "[GSK323521]", "%Inh": 19}, {"smiles": "c1ccc(-c2cnc3nccnn23)cc1", "note": "[AH20685]", "%Inh": 0}, {"smiles": "C[C@@H](Oc1cc(-n2cnc3cc(-c4ccnc(NCCS(C)(=O)=O)c4)ccc32)sc1C(N)=O)c1ccccc1Cl", "note": "[GSK907232]", "%Inh": 0}, {"smiles": "COc1cc(Nc2ncc3c(C)nc(-c4cc5ccccc5[nH]4)n3n2)cc(OC)c1OC", "note": "[GW869516]", "%Inh": 6}, {"smiles": "Cl.c1ccc(-c2ccc3c(Nc4ccc5[nH]ncc5c4)ccnc3c2)nc1", "note": "[GW440137]", "%Inh": 0}, {"smiles": "Cl.c1ccc(-c2ccc3c(Nc4ccc5[nH]ccc5c4)ccnc3c2)nc1", "note": "[GW440138]", "%Inh": 0}, {"smiles": "Cl.NC(=O)c1cccc(Nc2nccc(Nc3ccc(Oc4c(Cl)cccc4Cl)c(Cl)c3)n2)c1", "note": "[GW659009]", "%Inh": 0}, {"smiles": "O=C(Nc1ccccc1F)NC1CCN(c2ccnc(Nc3ccc(F)cc3)n2)CC1", "note": "[GSK1379800]", "%Inh": 0}, {"smiles": "COc1ccc(-c2coc3ccc(-c4nnc(SCc5ccc(OC)c(C(F)(F)F)c5)o4)cc23)cc1", "%Inh": 29}, {"smiles": "Clc1ccc(-c2nn3ncccc3c2-c2ccnc(Nc3ccc4c(c3)OCCO4)n2)cc1", "note": "[GW829116]", "%Inh": 79}]}]}
